# SW480 rereplic: inducers of DNA re-replication in SW480 colon cancer cells. 340,000 tested, 1.8% active. Potency, µM (top dose mostly 46.1 µM), for the others: at the highest dose re-replication activation, actives largely listed as activators. AID 624297. SW480 DNA re-replication, Hoechst DNA content imaging, 48 h; note: % of control where 0% means no effect; nearly all actives have a fitted effect of over 55% in size
#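 Per well, 250 cells were exposed to pinned compound for 48 hr. Nuclear DNA was visualised with Hoechst (40 min, 37 C) and total object intensity recorded by fluorescence scanning.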
# MCF10A rerep: DNA re-replication induction in MCF 10a cells | MCF 10A DNA re-replication, Hoechst nuclear intensity, 48 h | Potency, µM (series often up to 46.1 µM), for the others: at the top dose activity, positive = re-replication, actives largely listed as activators | 350,000 tested, 2.9% active | AID 624296; note: % of control where 0% means no effect; nearly all actives have a fitted effect of over 50% in size
# KB-3-1 tox: KB-3-1 parental cell cytotoxicity. KB-3-1 viability, CellTiter-Glo ATP luminescence, 72 h. Potency, µM (titrated, usually from 46.1 µM), usual class: cytotoxic. 400,000 tested, 1.4% active. AID 1347075; note: % is set by controls: 0 for no effect and ±100 for the full control effect; nearly all actives have a fitted effect of over 60% in size
#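 Parental KB-3-1 viability, qHTS format: 72 h compound exposure, 37 °C; CellTiter-Glo; media-only wells and DMSO plates as controls; concentration-effect fits on corrected data.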
# HT1080-NT tox: kills 2HG-producing HT-1080-NT fibrosarcoma cells; HT-1080-NT fibrosarcoma viability, CellTiter-Glo ATP luminescence, 48 h; Potency, µM (highest dose often 46.1 µM), for inactives: at the top dose activity, negative = less viability, usual class: cytotoxic; 360,000 tested, 1.6% active; AID 686970;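 note: NT is the 2HG producing partner of a matched IDH1 knockdown line; 0% = DMSO-treated cells and -100% = media-only wells without cells; nearly all actives have a fitted effect of over 55% in size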
#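 Toxicity toward the 2HG-producing NT line was scored as %Activity, normalised to DMSO and no-cell wells, from CellTiter-Glo luminescence after 48 hours' treatment.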
# HT1080 IDH1KD tx: kills HT-1080 cells with IDH1 knockdown. HT-1080 IDH1 knockdown viability, ATP luminescence, 48 h. Potency, µM (titrated, usually from 46.1 µM), inactives show top-dose activity, negative = toxicity, most hits filed as cytotoxic. 360,000 tested, 2% active;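 note: 0% = DMSO wells and -100% = cell-free medium wells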
#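 Viability of IDH1-knockdown HT-1080 fibrosarcoma cells was assessed by CellTiter-Glo after 48 h at 37 °C with titrated compound; concentration-effect curves were classified by fit quality and response size.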
# KB-V1 cytotox: KB-V1 MDR subline cytotoxicity; 400,000 tested, 3.4% active; KB-V1 MDR cells viability, CellTiter-Glo, 72 h; Potency, µM (top dose mostly 46.1 µM), most hits filed as cytotoxic; note: % is set by controls: 0 for no effect and ±100 for the full control effect; nearly all actives have a fitted effect of over 60% in size
#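 In this primary screen, KB-V1 cells overexpressing P-gp are incubated with library compounds (lowest to highest concentration) for 72 h at 37 degrees C before a luminescent ATP viability read.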
# * hit, by the source's call; i = inactive; ? = inconclusive; nt = no result shown; ! = not confirmed by another sample; [ ] = remark or other dose. Sampled rows, rich in hits. Any-hit rate of the full collection: about 8%. Calls come from the whole dose curve; as a rule, active = well fitted curve in the direction sought with a large enough effect; inconclusive = small, poorly fitted or top-dose-only effect, or another doubt; inactive = no such curve, though single readings can be large; an effect the other way counts as inactive or inconclusive. Potency is the fitted concentration of half-maximal effect.
SMILES,SW480 rereplic,MCF10A rerep,KB-3-1 tox,HT1080-NT tox,HT1080 IDH1KD tx,KB-V1 cytotox
CNC(=O)NC(=O)C(NC1CCCc2ccccc21)c1ccccc1 (centres undefined),?,?,i,-10.1%,-7.1%,i
Cc1cc(NC(=O)c2noc3c2CCCCC3)nn1Cc1ccc(Cl)cc1,-3.9%,-2.1%,i,2.1%[9.24 µM],-6.8%,i
COc1ccc(CCC(=O)N2CCN(S(=O)(=O)c3ccc(OC(F)(F)F)cc3)CC2)cc1,-0.6%,3.8%,i,0.0%,7.9%,16.4µM*
COc1ccc(CCc2nnc(CCC(=O)N(C)Cc3ccnc4ccccc34)o2)cc1,-10.2%,-3.2%,i,?,20.6µM*,i
N#Cc1cc2sc3nnc(-c4ccncc4)n3c2cc1C#N,-33.0%[9.22 µM],28.9%,6.51µM*,?,?,2.06µM*
O=C(NCc1ccccc1)C1=C[C@@H](c2csc3ccccc23)C[C@@H](OCCCCO)O1,14.2%,-5.9%,5.8µM*,-27.6%,?,?
O=C(NCc1ccc(F)cc1)c1ccc(S(=O)(=O)Nc2cccc(C(F)(F)F)c2)cc1,0.8%,?,?,-14.8%,-9.4%,14.6µM*
N#C/C(=C\c1ccc(Sc2ccc(Cl)cc2)o1)c1nc2ccccc2[nH]1,?,14.6µM*,i,-1.6%,-5.8%,14.6µM*
CCCNC(=O)C1(C)CCCN(Cc2csc(-c3ccccc3)n2)C1 (centres undefined),nt,nt,?,-27.0%,-3.8%,i
Nc1nc(NCC2CCCO2)nc(Nc2cccc(F)c2)c1[N+](=O)[O-] (centres undefined),-4.4%,-3.1%,i,19.2%,6.2%,i
Cn1cccc1C(=O)N1CCN(c2cccc(C(F)(F)F)c2)CC1,0.1%,7.1%,i,3.8%,10.4%,14.6µM*
COc1cc(OC)cc(C(=O)N/N=C/c2ccc(OC)c(COc3ccc4ccccc4c3)c2)c1,?,?,?,?,20.6µM*,?
COc1ccc(C(=O)Nc2ccc(S(=O)(=O)N3CCOCC3)cc2)cc1,-1.9%[9.22 µM],-0.7%,i,3.6%,-5.1%,i
COc1ccc(NC(=O)CCNS(=O)(=O)c2cccc3nsnc23)cc1Cl,nt,nt,i,nt,nt,i
CCOc1ccc(C(NC(=O)c2ccco2)c2ccc(OC)c(OC)c2)cc1 (centres undefined),?,3.66µM*,i,-0.2%,-0.4%,?
COc1ccc(C2CC(=O)c3cc(-c4nc(-c5ccc(Cl)cc5)c(C)s4)c(=O)[nH]c3C2)cc1 (centres undefined),nt,nt,i,nt,nt,i
CCC(c1nnnn1-c1ccc2c(c1)OCCO2)N1CCN(c2ccc(C)cc2)CC1 (centres undefined),nt,nt,18.4µM*,-9.6%,-14.0%,i
NC(N)=N/N=C/c1ccc(OCc2ccccc2)cc1,0.3%,1.0%,?,17.8µM*,?,i
Clc1ccc(C(c2nnnn2C2CCCC2)N2CCN(Cc3ccncc3)CC2)cc1 (centres undefined),11.9%,-3.3%,i,-10.4%,-14.0%,i
C[C@]12C=CC(=O)C=C1CCC1C2CC[C@@]2(C)C1CCC21OCCO1 (some centres undefined),-2.0%,?,i,-16.9%,-9.5%,i
COc1cccc(-n2c(SCc3ccccc3C)nc3c([nH]c4ccccc43)c2=O)c1,nt,nt,i,nt,nt,23.1µM*
CCOC(=O)c1sc(NC(=O)c2cc(CC)on2)c(C(=O)OCC)c1C,nt,nt,i,nt,nt,i
Cc1ccnc2cc(Cl)cc(Cl)c12,nt,nt,i,nt,nt,i
CS(=O)(=O)N(Cc1ccc(Cl)cc1)c1ccc(C(=O)NCCSc2ccccn2)cc1,?,?,?,-19.3%,?,5.8µM*
CC(C)C[C@@H](CN=[N+]=[N-])N1CCN(CCc2ccccc2)CCC1=O,nt,nt,i,nt,nt,i
SMILES,SW480 rereplic,MCF10A rerep,KB-3-1 tox,HT1080-NT tox,HT1080 IDH1KD tx,KB-V1 cytotox
CC(=O)C1=C(O)C(=O)N(c2ccc(Br)cn2)C1c1ccccc1F (centres undefined),0.5%[9.22 µM],4.4%,i,2.2%,-0.8%,?
CCOC(=O)c1c(C)oc2c1C(=O)c1ccccc1C2=O,3.66µM*,27.9%,?,2.0%,4.7%,i
CCOc1ccccc1-c1noc(CSc2nnc(-c3ccccc3)n2-c2cccc(C)c2)n1,nt,nt,i,nt,nt,i
O=C(COc1ccc(Cl)cc1Cl)N1CCCCCC1,2.7%,8.5%,i,0.5%,-4.7%,20.6µM*
CC1(C(=O)NCCC(F)(F)F)Cc2c(-c3ccccc3)ccnc2O1 (centres undefined),nt,nt,?,-15.8%,?,20.6µM*
O=C(O)c1ccccc1NS(=O)(=O)c1ccc(NN=Cc2ccccc2F)c([N+](=O)[O-])c1,-3.4%,-1.4%,i,-2.8%,0.3%,?
COc1ccc(NC(=O)CCSc2ccc3ccccc3n2)cc1,-2.7%,10.3µM*,i,0.0%,-1.6%,i
CCc1ccc(-n2c(=O)c3c4c(sc3n(CC(=O)N3CCC(C)CC3)c2=O)CCC4)cc1,nt,nt,i,nt,nt,i
Cc1nc(SCC(=O)NCc2ccc3c(c2)OCO3)c(C#N)c2c1CCCC2,-12.4%,-2.2%,i,4.4%,2.4%,i
CC(C)Oc1ccc(C(=O)Nc2ccc3c(c2)CCCN3C(=O)c2cccs2)cc1,nt,nt,6.51µM*,nt,nt,?
O=C(O)c1cc(NN=C2CCN(Cc3ccccc3)CC2)ccc1Cl,4.0%,0.9%,i,-0.6%,21.4%,i
CCN(CC(=O)Nc1cc(S(=O)(=O)N2CCCCC2)ccc1C)Cc1ccccc1,-2.4%,20.6µM*,?,-1.6%,?,?
CN1C2CCC1/C(=C/c1cccn1C)C(=O)/C2=C\c1cccn1C,?,12.0%,i,4.0%,-0.6%,i
CN(Cc1ccccc1)S(=O)(=O)c1ccc(Cl)c(C(=O)N2CCC(C(N)=O)CC2)c1,-1.4%,?,i,-0.5%,1.6%,i
Cn1cc(S(=O)(=O)c2ccccc2)c(=O)c2cc(F)c(N3CCCCCC3)cc21,nt,nt,i,nt,nt,i
O=C(O)c1ccc(/C=C2/SC(=S)N(Cc3ccccc3)C2=O)cc1,-6.9%,22.8%,?,-1.2%,4.9%,i
O=C1/C(=C\c2ccc3c(c2)OCO3)CCC/C1=C/c1ccc2c(c1)OCO2,-2.3%,11.6µM*,i,-15.4%,-0.6%,i
CCCCCCCCCCCCCCNCCO,-2.8%,11.6%,nt,nt,nt,nt
CCc1ccc(NC(=O)/C(C#N)=C/c2cc3ccc(C)cc3nc2N2CCOCC2)cc1,-3.2%,8.2µM*,i,-10.7%,-12.9%,i
CSc1ccc(S(=O)(=O)Nc2ccc3c4c(cccc24)CC3)cc1,?,?,18.4µM*,?,?,14.6µM*
Cc1nn(C)cc1CN(C)C(=O)c1nn2c(c1Cl)NC(c1cccs1)CC2C(F)(F)F (centres undefined),-3.3%,?,i,-18.2%,-13.5%,18.4µM*

# Screening results from PubChem.
